Experimental data published in PubChem BioAssay AID1159580 (chemical genetic matrix, 2015).
Several values for one entry are separate records, joined by “and”; a condition that tells them apart may be missing. Equal entries are not always repeated. About 2,000 (36%) of roughly 5,500 compounds were called active. Another 18% or so got no clear call; they are omitted. Cut-off read from the data, not from the text of the source: active = normalized growth mostly below about 0.91 (no sharp cut-off); inconclusive = no clear call, values can overlap the other calls; inactive = mostly above about 0.92. The list shows a part of the results.

Experiment: chemical genetic growth profiling, strain panel (AID 1159580);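 note: tested at 20 µM; growth read once vehicle control cultures reached saturation at 30 °C; 1 = growth at the plate median or of vehicle wells; lower values mean less growth of the strain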
Settings: S. cerevisiae deletion strains, growth OD

Measured: normalized growth

O=C1NC(O)=NC1(c1ccccc1)c1ccccc1
inactive: locus YAL013W, strain DEP1, active compounds read low 1.01 and 0.988 | locus YAL021C, strain ccr4, active compounds read low 1.01 | locus YAL026C, strain drs2, active compounds read low 1.01 | locus YAL030W, strain snc1, active compounds read low 1.02 | locus YAL040C, strain CLN3, active compounds read low 0.959 | locus YBL061C, strain skt5, active compounds read low 1.01 | locus YBR009C, strain hhf1, active compounds read low 1 | locus YBR021W, strain FUR4, active compounds read low 0.995 | locus YBR023C, strain chs3, active compounds read low 1.03 | locus YBR171W, strain sec66, active compounds read low 1.02 | locus YBR229C, strain ROT2, active compounds read low 1 | locus YBR231C, strain swc5, active compounds read low 1.02 | locus YBR279W, strain paf1, active compounds read low 1.01 | locus YCL011C, strain gbp2, active compounds read low 1.02 | locus YCL016C, strain dcc1, active compounds read low 1.02 | locus YCL029C, strain bik1, active compounds read low 1.03 | locus YCL061C, strain MRC1 (second series), active compounds read low 0.986 | locus YCL061C, strain MRC1, active compounds read low 1.01 | locus YCL069W, strain vba3, active compounds read low 1.02 | locus YCR088W, strain abp1, active compounds read low 1.01 | locus YDL005C, strain med2, active compounds read low 1.03 | locus YDL035C, strain GPR1, active compounds read low 1.01 | locus YDL040C, strain nat1, active compounds read low 1.02 | locus YDL074C, strain BRE1, active compounds read low 1.02 | locus YDL101C, strain DUN1, active compounds read low 1.01 | locus YDL134C, strain PPH21, active compounds read low 1.01 | locus YDL185W, strain tfp1, active compounds read low 1.01 | locus YDL192W, strain arf1, active compounds read low 1.01 | locus YDR001C, strain nth1, active compounds read low 1.02 | locus YDR069C, strain doa4, active compounds read low 0.999 | locus YDR101C, strain arx1, active compounds read low 1.01 | locus YDR137W, strain rgp1, active compounds read low 1.04 | locus YDR150W, strain NUM1, active compounds read low 1.01 | locus YDR159W, strain sac3, active compounds read low 0.98 | locus YDR162C, strain NBP2, active compounds read low 1.01 | locus YDR195W, strain ref2 0.987 | locus YDR297W, strain sur2, active compounds read low 1.02 | locus YDR318W, strain mcm21, active compounds read low 1.02 | locus YDR334W, strain swr1, active compounds read low 1.01 | locus YDR335W, strain msn5, active compounds read low 1.02 | locus YDR363W, strain ESC2, active compounds read low 0.954 | locus YDR388W, active compounds read low 1.02 | locus YDR392W, strain spt3, active compounds read low 0.932 | locus YDR502C, strain sam2, active compounds read low 1 | locus YEL003W, strain gim4, active compounds read low 1 | locus YEL037C, strain rad23, active compounds read low 1.01 | locus YEL061C, strain CIN8 (second series), active compounds read low 1.02 | locus YEL061C, strain CIN8, active compounds read low 1.01 | locus YER002W, strain NOP16, active compounds read low 0.972 | locus YER015W, strain faa2, active compounds read low 1 | locus YER016W, strain bim1, active compounds read low 1.02 | locus YER110C, active compounds read low 1.01 | locus YER111C, strain swi4, active compounds read low 1.02 | locus YER155C, strain BEM2 (second series), active compounds read low 0.994 | locus YER155C, strain BEM2, active compounds read low 1.02 | locus YER167W, strain BCK2, active compounds read low 1.01 | locus YFR010W, strain ubp6, active compounds read low 1.01 | locus YGL078C, strain dbp3, active compounds read low 1.01 | locus YGL086W, strain mad1, active compounds read low 0.997 | locus YGL167C, strain pmr1, active compounds read low 1.03 | locus YGL173C, strain kem1, active compounds read low 1.01 | locus YGL227W, strain vid30, active compounds read low 1.02 | locus YGL240W, strain doc1, active compounds read low 1.01 | locus YGL248W, strain PDE1, active compounds read low 1.01 | locus YGL253W, strain hxk2, active compounds read low 1.01 | locus YGR078C, strain PAC10, active compounds read low 1.01 | locus YGR135W, strain pre9, active compounds read low 1.01 | locus YGR229C, strain SMI1, active compounds read low 0.998 | locus YGR252W, strain gcn5, active compounds read low 0.923 | locus YHR013C, strain ard1, active compounds read low 1.02 | locus YHR027C, strain rpn1, active compounds read low 1.01 | locus YHR030C, strain SLT2, active compounds read low 1.01 and 0.991 | locus YHR079C, strain IRE1 (second series), active compounds read low 1.03 | locus YHR079C, strain IRE1, active compounds read low 0.991 | locus YHR094C, strain hxt1, active compounds read low 1.01 | locus YHR129C, strain ARP1, active compounds read low 1.01 | locus YHR142W, strain chs7, active compounds read low 1.03 | locus YHR200W, strain rpn10, active compounds read low 1.01 | locus YIL066C, strain RNR3, active compounds read low 1.02 | locus YIL073C, strain SPO22, active compounds read low 1.03 | locus YIL125W, strain kgd1, active compounds read low 1.01 | locus YIR030C, strain dcg1, active compounds read low 1.01 | locus YJL092W, strain hpr5, active compounds read low 1.01 | locus YJL095W, strain BCK1 (second series), active compounds read low 1.02 | locus YJL095W, strain BCK1, active compounds read low 1.01 | locus YJL115W, strain asf1, active compounds read low 1.01 | locus YJL129C, strain trk1, active compounds read low 1.02 | locus YJL134W, strain LCB3, active compounds read low 1 | locus YJL154C, strain vps35, active compounds read low 1.02 | locus YJL164C, strain tpk1, active compounds read low 1.01 | locus YJL166W, strain qcr8, active compounds read low 1.02 | locus YJL168C, strain set2, active compounds read low 1.01 | locus YJL187C, strain SWE1 (second series), active compounds read low 1.02 | locus YJL187C, strain SWE1, active compounds read low 1.02 | locus YJR043C, strain POL32, active compounds read low 1.01 | locus YJR066W, strain TOR1, active compounds read low 0.96
